M1 antagonist = antagonists of rat M1 muscarinic receptor; Muscarinic acetylcholine receptor M1 (Rattus norvegicus), P08482; B-score at 10 µM; CHO-M1 cells, Fluo-4 calcium, ACh EC80 antagonist mode; hits give low values; 64,000 compounds, 3.4% hits;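 active means calcium fluorescence response, raw or row-and-column corrected B-score, differing from the plate sample mean either way at a set confidence level, mostly lower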
PLAP act = PLAP enzyme activators, biochemical, luminescence, HTS; 96,000 compounds, 1.2% hits; purified PLAP enzyme, luminescent substrate read-out; hits give high values; Alkaline phosphatase, placental type (Homo sapiens), P05187; activation fold at 20 µM; in the data active means activation fold above about 2
HER2 expr 66K = inhibitors of Her2 protein expression, primary screen, SKBR-3 cells, AlphaScreen, 66K library. AID 645, 2007. HER2 level % of control, % at 10 µM. 65,000 compounds, 0.69% hits. SKBR-3 HER2 protein level, 18-24 h; hits give low values;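 active means HER2 level under 5% of the carrier-only control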;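 further: lower value means stronger loss of Her2 protein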
Cav3 T inh = Cav3.2 calcium influx blockers – cell-based, Fluo-4 calcium fluorescence, FDSS, MLSMR library, primary screen; Cav3.2-expressing cells; hits give low values; B-score at 10 µM; 100,000 compounds, 4% hits; AID 449739, 2010; Voltage-dependent T-type calcium channel subunit alpha-1H (Homo sapiens), O95180;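 active means single-dose well whose peak fluorescence ratio is a statistical outlier from its plate by either plate-standardised score or position-corrected B-score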
M1 ag = M1 muscarinic receptor agonists, primary screen, CHO-M1 cells, Fluo-4 calcium, agonist mode | Muscarinic acetylcholine receptor M1 | Fluo-4 calcium fluorescence; hits give high values | B-score at 10 µM | 64,000 compounds, 3% hits | AID 626, 2007;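 active means fluorescence rise, raw or as B-score row- and column-corrected plate score, outside the 99.7% band of its plate's samples, either direction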
M1 antag confirm = rat M1 muscarinic receptor antagonists, confirmation, CHO cells, Fluo-4 calcium, duplicate; shares compounds with M1 antagonist; ACh EC80 antagonism; hits give low values; calcium response (max-min fluorescence) at 10 µM; 1,700 compounds, 43% hits; AID 677, 2007;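 active means calcium response below the same-plate mean of wells given acetylcholine alone at its 80%-effect dose, minus 3 SD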
mGluR4 antag = human mGluR4 response to M1 antagonist hits, M1 allosteric modulator project, cell-based, antagonist mode, secondary assay 1; shares compounds with M1 antagonist; CHO-mGluR4 calcium flux, Fluo-4 fluorescence, glutamate EC80; hits give low values; fluorescence response (max-min) at 10 µM; 1,700 compounds, 0.9% hits;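 active means fluorescence response below the plate's average for near-maximal glutamate wells, less 3 SD of those wells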;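 further: raw unnormalized fluorescence span taken in the window right after glutamate addition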
A number is an active result; – = inactive; · = no result given. The list is not random: actives were taken first. Their share in the collection is about 7.9%.

SMILES	M1 antagonist	PLAP act	HER2 expr 66K	Cav3 T inh	M1 ag	M1 antag confirm	mGluR4 antag
CCOc1cc(NC(=S)Nc2ccccc2)c(OCC)cc1NC(=O)c1ccccc1	·	–	·	–	·	·	·
Cc1oc(-c2ccc(Cl)cc2)nc1CN1CCCC(C(=O)NCCCN2CCCC2=O)C1 (centres undefined)	-3.97	–	–	·	–	–	–
CCOC(=O)c1c(-c2cccs2)csc1NC(=O)CSc1ncn[nH]1	-2.66	–	–	-4.69	–	–	–
Cc1ccc(N2CCN(CCc3nc4cc(NS(C)(=O)=O)ccc4n3C)CC2)cc1	-3.75	–	–	–	–	503	–
CC(C)CCn1c(N2CCc3ccccc3C2)nc2c1c(=O)[nH]c(=O)n2C	·	·	·	–	·	·	·
CCOC(=O)CCSCC(=O)Nc1nnc(C)s1	-2.4	–	–	–	–	–	–
O=C(NCC(=O)N(Cc1ccccc1)C(C(=O)NC1CCCCC1)c1ccco1)c1ccco1 (centres undefined)	·	·	·	–	·	·	·
CCC(O)(CCN1CCCCC1)c1ccccc1 (centres undefined)	-11	–	–	–	–	111	–
O=C(COc1c(F)c(F)cc(F)c1F)NC(=O)NC1CCCC1	-12.2	–	–	–	–	223	–
Cc1onc(-c2ccccc2Cl)c1C(=O)Nc1nnc(C(C)C)s1	-2.2	–	–	–	–	377	–
CCCc1cc(=O)oc2cc3oc(C)c(C)c3cc12	–	–	–	·	–	·	·
c1ccc(-c2nc(NCc3cccnc3)c3ccccc3n2)cc1	·	–	·	–	·	·	·
CCSc1nnc(CNc2ccc(F)cc2)n1CC1CCCO1 (centres undefined)	–	–	–	–	–	·	·
CC/C(C)=C1\SC(N2CCOCC2)=NC1=O	·	–	·	–	·	·	·
Cn1nc(C(F)(F)F)cc1C(=O)NC1CCCCCC1	·	–	·	–	·	·	·
Cc1onc(-c2ccccc2Cl)c1C(=O)Nc1nnc(Cc2ccc(Cl)cc2)s1	·	–	·	–	·	·	·
COc1ccc(-c2noc(-c3ccc(Br)o3)n2)cc1OC	–	–	–	–	–	·	·
Brc1ccc(-c2nn3c(-c4ccccn4)nnc3s2)o1	–	–	–	–	–	·	·
CCCCn1c(=O)[nH]c2ccccc21	-2.36	–	–	–	–	–	–
COc1ccc(C(=O)CSc2nnc(Cn3cnc4ccccc43)o2)cc1	-2.19	–	–	–	–	532	–
CCOC(=O)C1CCCN(CC(=O)Nc2c(C(=O)OC)[nH]c3ccccc23)C1 (centres undefined)	-5.75	–	–	–	–	552	–
CCCS(=O)(=O)N1CCCC(C(=O)NCCN2CCC(Cc3ccccc3)CC2)C1 (centres undefined)	-2.4	–	–	–	–	–	–
CCOc1ccccc1N1CCN(CC(O)COc2ccc3c(C)cc(=O)oc3c2)CC1 (centres undefined)	-1.53	–	–	–	–	455	–
Cc1ccc(N(C=NC#N)CC(=O)N2CCN(c3ccccc3)CC2)cc1	-3.4	–	–	–	–	–	–
Cc1sc2nc(CN(C(=O)NC3CCCCC3)C3CCCCC3)[nH]c(=O)c2c1C	·	·	·	–	·	·	·
SMILES	M1 antagonist	PLAP act	HER2 expr 66K	Cav3 T inh	M1 ag	M1 antag confirm	mGluR4 antag
CN1C(=O)C2ON(c3ccccc3)C(c3cccs3)C2C1=O (centres undefined)	-2.7	–	–	–	–	–	–
COc1ccc2nc(NC(=O)c3cnccn3)sc2c1	-2.66	–	–	–	–	–	–
c1cnc(N2CC[N+]3(CCCC3)CC2)nc1	-5	–	–	–	–	163	–
CCN(CC)CCOC(=O)c1cccc(Br)c1	-4.4	–	–	–	–	472	–
CC(=O)CC1OC(=O)C(Br)=C1NCc1ccccc1 (centres undefined)	-2.3	–	–	–	–	–	–
CCCN(CCO)Cc1cccc(Cl)c1	-2.57	–	–	–	–	–	–
Cc1c(C#N)c(N=CN(C)C)c(C(=O)c2ccc(Br)cc2)n1-c1ccc(Cl)cc1	·	–	·	–	·	·	·
O=C1CC(c2ccco2)Cc2nc(N3CCN(Cc4ccc5c(c4)OCO5)CC3)ncc21 (centres undefined)	-1.88	–	–	–	–	509	–
CCN(CC)CCCNC(=O)C1c2ccccc2Oc2ccccc21	-6.85	–	–	–	–	192	–
Cc1cccc(NC(=O)Cc2coc3ccc4ccccc4c23)n1	·	–	·	–	·	·	·
Cc1ccc(-c2cnc(NC(=O)CCC(=O)N3CCCCC3)n2C)cc1	–	–	–	–	–	·	·
Cc1ccc(Cn2nnc3c(=O)n(CC(=O)OCc4ccccc4)cnc32)cc1	–	·	–	–	–	·	·
Cc1cccc(Nc2ccccc2C(=O)OCC(=O)NCc2ccco2)c1C	·	–	·	–	·	·	·
COc1ccccc1C(=O)N1CCNC(=O)C1CC(=O)Nc1cccc(C)c1 (centres undefined)	·	–	·	–	·	·	·
CCOc1ccc(-c2nnc(-c3ccncc3)o2)cc1	–	–	–	–	–	·	·
CCSc1ccccc1C(=O)Nc1cc(C)on1	-3.8	–	–	–	–	–	–
CC(C(=O)N1c2ccc(F)cc2CCC1C)N1C(=O)c2ccccc2C1=O (centres undefined)	–	–	–	–	–	·	·
Clc1ccc(CN2C3=NCCN3c3ccccc32)cc1Cl	-3.2	–	–	–	–	399	–
COc1ccc(Nc2ccc3nnc(-c4ccc(Br)cc4)n3n2)cc1	·	–	·	–	·	·	·
c1ccc(Cn2nnnc2C(c2ccccc2)N2CCN(c3nc4ccccc4s3)CC2)cc1 (centres undefined)	-2.15	–	–	–	–	–	–
CCOC(=O)Cc1cn2c(=O)cc(CSCC(=O)Nc3ccc(C)c(C)c3)nc2s1	–	–	–	–	–	·	·
O=C(CSc1nnc(-c2ccco2)n1Cc1ccccc1)c1ccccc1	-2.05	–	–	–	–	–	–
CCCC(=O)N1CCN(c2ccc(NC(=O)c3ccc(OCC)c([N+](=O)[O-])c3)cc2)CC1	·	–	·	·	·	·	·
